Records with an inconclusive call do not appear. Calls of active or inactive are those of the source. The calls were made as follows: active = hit-call score of the fitted dose curve at least 0.9, where 1 is the maximum; inconclusive = response in the unintended direction; inactive = score below 0.9.
Target: Glycogen synthase kinase-3 beta (Homo sapiens) (UniProt P49841)
Assay: NVS_ENZ_hGSK3b: NovaScreen (NVS) Enzymatic Assay for human Glycogen Synthase Kinase-3 beta (GSK3b) (AID 2283165)
How it was run: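 Recombinant enzyme with specific fluorescent substrate, 1 h, product separated by electrophoretic mobility shift. Primary duplicate screen at 25 uM; actives (e.g. 30% inhibition) followed in singleton concentration-response to 50 uM. Signal loss fitted versus DMSO.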

Sequence of Glycogen synthase kinase-3 beta (Homo sapiens) (P49841 whole entry, looked up): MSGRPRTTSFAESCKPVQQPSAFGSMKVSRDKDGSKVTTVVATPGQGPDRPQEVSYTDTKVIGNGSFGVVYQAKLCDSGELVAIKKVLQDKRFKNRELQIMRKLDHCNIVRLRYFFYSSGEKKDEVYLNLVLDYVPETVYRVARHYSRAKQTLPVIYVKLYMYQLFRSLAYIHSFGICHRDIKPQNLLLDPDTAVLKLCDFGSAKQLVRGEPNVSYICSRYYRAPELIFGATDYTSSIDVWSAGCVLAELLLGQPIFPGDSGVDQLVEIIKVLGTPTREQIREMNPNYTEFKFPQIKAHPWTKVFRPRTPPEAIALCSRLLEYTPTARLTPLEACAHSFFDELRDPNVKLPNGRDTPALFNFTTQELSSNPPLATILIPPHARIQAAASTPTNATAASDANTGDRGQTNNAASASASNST

| SMILES | outcome |
| --- | --- |
| CC(C)(OO)c1ccccc1 | inactive |
| Cc1ccccc1N | inactive |
| CC(C)(C)CC(C)(C)c1ccc(O)cc1 | inactive |
| O=C1C2(Cl)C3(Cl)C4(Cl)C(Cl)(Cl)C5(Cl)C3(Cl)C1(Cl)C5(Cl)C24Cl (stereo unspecified) | inactive |
| COc1cc(-c2ccc(N)c(OC)c2)ccc1N | inactive |
| CCCCCCCCc1ccc(O)cc1 | inactive |

Source: PubChem BioAssay (EPA / NIEHS)
